Counter-ions that a name gives are not always drawn.

One assay relates to LOC_OS01G67340-cb003. Nature of the assay: thermal shift delta Tm vs DMSO control; higher = stronger stabilization (binding). Particulars: 12.5 µM; protein concentration 2 µM. A digest of the protocol: (§1)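 Purified, E. coli-expressed rice kinase domain constructs were tested by differential scanning fluorimetry in 96-well plates: 19.5 μl of 2 μM kinase in 100 mM potassium phosphate pH 7.5, 150 mM NaCl, 10% glycerol, 5 × SYPRO Orange, plus compound in DMSO. Fluorescence was read from 25°C to 95°C at 0.05°C/s. Melting temperatures came from Boltzmann fits, and the shift is the triplicate mean relative to protein with DMSO alone.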
On to `CCNC(=O)Nc1ccc(-c2nc(N3CCOC[C@@H]3C)c3c(n2)C(C)(C)S(=O)(=O)C3)cc1`, for which the “thermal shift delta Tm” value was 0.5 °C.
For `CN1CCN(c2ccc(OC(F)(F)F)c(Nc3ncc4c(n3)-c3c(c(C(N)=O)nn3CCO)CC4)c2)CC1`, the “thermal shift delta Tm” value was 0.36 °C.
The same measure, in the same setting: for `C[C@@H](Oc1cc(-n2cnc3ccc(CN4CCN(C)CC4)cc32)sc1C(N)=O)c1ccccc1C(F)(F)F` the value was 0.69 °C; for `COc1cc(OC)cc(-c2cc3cnc(N)nc3nc2NC(=O)NC(C)(C)C)c1`, -0.11 °C; for `COC(=O)c1ccc2c(c1)NC(=O)/C2=C(\Nc1ccc(N(C)C(=O)CN2CCN(C)CC2)cc1)c1ccccc1` [Nintedanib (BIBF 1120)], 0.48 °C.
On the same count and under the same terms, for `Cc1[nH]c(/C=C2\C(=O)Nc3ccccc32)c(C)c1CCC(=O)O` [Orantinib (TSU-68, SU6668)] the value was 1.81 °C; for `NC1(c2ccc(-c3nc4ccn5c(=O)[nH]nc5c4cc3-c3ccccc3)cc2)CCC1`, -0.9 °C.
Same read-out and setting: for `N#Cc1ccc2[nH]c(O)c(-c3ccc(CN4CCOCC4)cn3)c2c1` the value was -0.02 °C; for `C=C[C@@](C)(/C=C/c1ccc(O)cc1)CCC=C(C)C` [Bakuchiol], -0.02 °C; for `Cn1cnc2c(F)c(Nc3ccc(Br)cc3F)c(C(=O)NOCCO)cc21`, 0.06 °C.
For `CC(C)(C)c1nc(-c2ccc(NC(=O)Nc3cccc(C(F)(F)F)c3)c3ccccc23)c2c(N)nccn12` [kira6], the “thermal shift delta Tm” value was found to be 8.45 °C.
Take `CC1=C(C(=O)Nc2cc3cn[nH]c3cc2F)C(c2ccc(C(F)(F)F)cc2)CC(=O)N1` (centres undefined): the “thermal shift delta Tm” value is -0.48 °C.
On to `Cc1cn(-c2cc(NC(=O)c3ccc(C)c(Nc4nccc(-c5cnccn5)n4)c3)cc(C(F)(F)F)c2)cn1` [Radotinib], for which the “thermal shift delta Tm” value is 0.48 °C.
Same read-out and setting: in the case of `COc1ncc(-c2ccc3nccc(-c4ccnnc4)c3c2)cc1NS(=O)(=O)c1ccc(F)cc1F` it was 1.24 °C.
Consider `CNC(=O)c1cc(COc2nnc(Nc3ccc(Cl)cc3)c3ccoc23)ccn1` [Telatinib], for which the “thermal shift delta Tm” value is 0.82 °C.
Still for that read-out and setting: in the case of `COc1cc2nccc(Oc3ccc(NC(=O)C4(C(=O)Nc5ccc(F)cc5)CC4)cc3)c2cc1OC` [Cabozantinib malate (XL184)] it was 0.53 °C; in that of `C1=N/C2=N/c3ccc(OCCN4CCCC4)c(c3)COC/C=C/COCc3cccc(c3)C(=C1)N2` [Pacritinib (SB1518)], 1.79 °C; in that of `N#Cc1cnc(Nc2cc(NC[C@H]3CNCCO3)c(C(F)(F)F)cn2)cn1`, 0.67 °C.
Same read-out and setting: for `COc1cc(N2CCN(C)CC2)ccc1Nc1nccc(-c2cn(C)c3cnccc23)n1` the value was 0.37 °C.
Still for that read-out and setting: for `CC(C)(C)NS(=O)(=O)c1cncc(-c2cc(F)c3nc(N)nn3c2)c1` the value was 0.93 °C; for `CCNC(=O)C#Cc1ccc2c(C(=Nc3ccc(CN(C)C)cc3)c3ccccc3)c(O)[nH]c2c1`, 1.01 °C.
Consider `O=C1NC(=O)[C@@H](c2cn3c4c(cccc24)CCC3)[C@@H]1c1c[nH]c2ccccc12` [Tivantinib (ARQ 197)], for which the “thermal shift delta Tm” value is 0.37 °C.
Still for that read-out and setting: in the case of `O=S(=O)(c1cccc2c(I)cccc12)N1CCCNCC1` it was 0 °C; in that of `CCN1CCN(Cc2ccc(C(=O)Nc3ccc(C)c(Oc4ccc5c(c4)CC(=O)N5)c3)cc2C(F)(F)F)CC1`, 1.05 °C.
Still for that read-out and setting: in the case of `C[C@@H](Nc1cc(F)cc(F)c1)c1cc(C(=O)N(C)C)cc2c(=O)cc(N3CCOCC3)oc12` it was 0.36 °C; in that of `C[C@H](CN(C)C)Oc1nc(Nc2cc3cccc(Cl)c3cn2)cnc1C#N`, 0.6 °C; in that of `CNC(=O)c1cc(Oc2ccc(NC(=O)Nc3ccc(Cl)c(C(F)(F)F)c3)cc2)ccn1` [Sorafenib], 1.48 °C.
On the same count and under the same terms, in the case of `COc1ccc(Cl)cc1NC(=O)Nc1cc(C)nc2ccccc12` it was 0.83 °C; in that of `O=C(c1cccc(Cl)c1F)N1CCN(Cc2cccc(Nc3nccs3)n2)CC1`, 0.2 °C; in that of `CNC(=O)c1ccc(C)c(-n2c(C)cc(OCc3ccc(F)cc3F)c(Br)c2=O)c1`, -0.29 °C.
Regarding `CCn1c(-c2nonc2N)nc2c(C#CC(C)(C)O)ncc(OC[C@H]3CCCNC3)c21`, the “thermal shift delta Tm” value was -0.43 °C.
Still for that read-out and setting: in the case of `CCC[C@H](NC(=O)/C(C#N)=C/c1cccc(Br)n1)c1ccccc1` [Degrasyn (WP1130)] it was -3.27 °C; in that of `OC1CCC(Nc2ncc3nc(Nc4c(F)cc(F)cc4F)n([C@H]4CCOC4)c3n2)CC1` (some centres undefined) [Tanzisertib(CC-930)], 0.54 °C; in that of `CN(C)C/C=C/C(=O)Nc1cc2c(Nc3ccc(F)c(Cl)c3)ncnc2cc1O[C@H]1CCOC1` [Afatinib (BIBW2992) Dimaleate], 0.71 °C.
On to `Cc1cc(O)c(-c2ccc([C@@H](C)CN)cc2)c2c1[nH]c(=O)c1sccc12` [OTS514 hydrochloride], for which the “thermal shift delta Tm” value was 0.86 °C.
Same read-out and setting: in the case of `Cc1ccc(F)c(NC(=O)Nc2ccc(-c3cccc4[nH]nc(N)c34)cc2)c1` [Linifanib (ABT-869)] it was 2.81 °C; in that of `COc1cc(N2CCC(N(C)C)CC2)ccc1Nc1ncc(Cl)c(Nc2ccccc2P(C)(C)=O)n1`, 1.45 °C.

A further assay relates to LOC_OS01G70970-cb002. The assay is described as above. Particulars: 12.5 µM; protein concentration 2 µM. A digest of the protocol: as §1
Consider `CCNC(=O)Nc1ccc(-c2nc(N3CCOC[C@@H]3C)c3c(n2)C(C)(C)S(=O)(=O)C3)cc1`, for which the “thermal shift delta Tm” value came out at 0.57 °C.
On the same count and under the same terms, in the case of `CN1CCN(c2ccc(OC(F)(F)F)c(Nc3ncc4c(n3)-c3c(c(C(N)=O)nn3CCO)CC4)c2)CC1` it was 0.12 °C.
On the same count and under the same terms, for `C[C@@H](Oc1cc(-n2cnc3ccc(CN4CCN(C)CC4)cc32)sc1C(N)=O)c1ccccc1C(F)(F)F` the value was 0.44 °C; for `COc1cc(OC)cc(-c2cc3cnc(N)nc3nc2NC(=O)NC(C)(C)C)c1`, 0.35 °C; for `COC(=O)c1ccc2c(c1)NC(=O)/C2=C(\Nc1ccc(N(C)C(=O)CN2CCN(C)CC2)cc1)c1ccccc1` [Nintedanib (BIBF 1120)], 2.57 °C.
Consider `Cc1[nH]c(/C=C2\C(=O)Nc3ccccc32)c(C)c1CCC(=O)O` [Orantinib (TSU-68, SU6668)], for which the “thermal shift delta Tm” value worked out at 4.33 °C.
On the same count and under the same terms, in the case of `NC1(c2ccc(-c3nc4ccn5c(=O)[nH]nc5c4cc3-c3ccccc3)cc2)CCC1` it was 0.31 °C; in that of `N#Cc1ccc2[nH]c(O)c(-c3ccc(CN4CCOCC4)cn3)c2c1`, 0.56 °C; in that of `C=C[C@@](C)(/C=C/c1ccc(O)cc1)CCC=C(C)C` [Bakuchiol], 0.49 °C.
Same read-out and setting: in the case of `Cn1cnc2c(F)c(Nc3ccc(Br)cc3F)c(C(=O)NOCCO)cc21` it was 0.46 °C; in that of `CC(C)(C)c1nc(-c2ccc(NC(=O)Nc3cccc(C(F)(F)F)c3)c3ccccc23)c2c(N)nccn12` [kira6], 0.75 °C; in that of `CC1=C(C(=O)Nc2cc3cn[nH]c3cc2F)C(c2ccc(C(F)(F)F)cc2)CC(=O)N1` (centres undefined), 0.04 °C.
With `Cc1cn(-c2cc(NC(=O)c3ccc(C)c(Nc4nccc(-c5cnccn5)n4)c3)cc(C(F)(F)F)c2)cn1` [Radotinib], the “thermal shift delta Tm” value stood at 0.3 °C.
On the same count and under the same terms, in the case of `COc1ncc(-c2ccc3nccc(-c4ccnnc4)c3c2)cc1NS(=O)(=O)c1ccc(F)cc1F` it was 0.34 °C.
On the same count and under the same terms, in the case of `CNC(=O)c1cc(COc2nnc(Nc3ccc(Cl)cc3)c3ccoc23)ccn1` [Telatinib] it was 0.19 °C; in that of `COc1cc2nccc(Oc3ccc(NC(=O)C4(C(=O)Nc5ccc(F)cc5)CC4)cc3)c2cc1OC` [Cabozantinib malate (XL184)], 0.57 °C; in that of `C1=N/C2=N/c3ccc(OCCN4CCCC4)c(c3)COC/C=C/COCc3cccc(c3)C(=C1)N2` [Pacritinib (SB1518)], 2.62 °C.
Consider `N#Cc1cnc(Nc2cc(NC[C@H]3CNCCO3)c(C(F)(F)F)cn2)cn1`, for which the “thermal shift delta Tm” value was found to be 1.58 °C.
On the same count and under the same terms, in the case of `COc1cc(N2CCN(C)CC2)ccc1Nc1nccc(-c2cn(C)c3cnccc23)n1` it was 0.31 °C; in that of `CC(C)(C)NS(=O)(=O)c1cncc(-c2cc(F)c3nc(N)nn3c2)c1`, 0.9 °C; in that of `CCNC(=O)C#Cc1ccc2c(C(=Nc3ccc(CN(C)C)cc3)c3ccccc3)c(O)[nH]c2c1`, 13.4 °C.
On to `O=C1NC(=O)[C@@H](c2cn3c4c(cccc24)CCC3)[C@@H]1c1c[nH]c2ccccc12` [Tivantinib (ARQ 197)], for which the “thermal shift delta Tm” value was 0.39 °C.
On the same count and under the same terms, in the case of `O=S(=O)(c1cccc2c(I)cccc12)N1CCCNCC1` it was 0.35 °C; in that of `CCN1CCN(Cc2ccc(C(=O)Nc3ccc(C)c(Oc4ccc5c(c4)CC(=O)N5)c3)cc2C(F)(F)F)CC1`, 0.43 °C; in that of `C[C@@H](Nc1cc(F)cc(F)c1)c1cc(C(=O)N(C)C)cc2c(=O)cc(N3CCOCC3)oc12`, 0.08 °C.
`C[C@H](CN(C)C)Oc1nc(Nc2cc3cccc(Cl)c3cn2)cnc1C#N`: the “thermal shift delta Tm” value amounted to 0.34 °C.
Same read-out and setting: in the case of `CNC(=O)c1cc(Oc2ccc(NC(=O)Nc3ccc(Cl)c(C(F)(F)F)c3)cc2)ccn1` [Sorafenib] it was 1.77 °C; in that of `COc1ccc(Cl)cc1NC(=O)Nc1cc(C)nc2ccccc12`, 0.66 °C.
On the same count and under the same terms, for `O=C(c1cccc(Cl)c1F)N1CCN(Cc2cccc(Nc3nccs3)n2)CC1` the value was 0.46 °C; for `CNC(=O)c1ccc(C)c(-n2c(C)cc(OCc3ccc(F)cc3F)c(Br)c2=O)c1`, 0.12 °C; for `CCn1c(-c2nonc2N)nc2c(C#CC(C)(C)O)ncc(OC[C@H]3CCCNC3)c21`, 0.35 °C.
The same measure, in the same setting: for `CCC[C@H](NC(=O)/C(C#N)=C/c1cccc(Br)n1)c1ccccc1` [Degrasyn (WP1130)] the value was 0.17 °C.
Regarding `OC1CCC(Nc2ncc3nc(Nc4c(F)cc(F)cc4F)n([C@H]4CCOC4)c3n2)CC1` (some centres undefined) [Tanzisertib(CC-930)], the “thermal shift delta Tm” value is 0.55 °C.
Still for that read-out and setting: in the case of `CN(C)C/C=C/C(=O)Nc1cc2c(Nc3ccc(F)c(Cl)c3)ncnc2cc1O[C@H]1CCOC1` [Afatinib (BIBW2992) Dimaleate] it was -0.12 °C; in that of `Cc1cc(O)c(-c2ccc([C@@H](C)CN)cc2)c2c1[nH]c(=O)c1sccc12` [OTS514 hydrochloride], 0.57 °C; in that of `Cc1ccc(F)c(NC(=O)Nc2ccc(-c3cccc4[nH]nc(N)c34)cc2)c1` [Linifanib (ABT-869)], 1.72 °C.
Same read-out and setting: for `COc1cc(N2CCC(N(C)C)CC2)ccc1Nc1ncc(Cl)c(Nc2ccccc2P(C)(C)=O)n1` the value was 4.81 °C.

The values are drawn from the supplement of paper PMC9694430.
